KCNH2 WT inh: blocks the wildtype human KCNH2 potassium channel. activity change, % at 1.84 µM. AID 720551. 340,000 compounds, 0.37% hits. Q12809. U2OS, BacMam KCNH2, thallium flux FluxOr; active compounds read low;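 active = maximum activity change below -70%; inconclusive = maximum activity change between -70% and -50%; inactive = maximum activity change above -50%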; also: % is scaled to controls: 0 for no effect and ±100 for the full control effect
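U2OS cells were transduced with wild-type KCNH2 virus (2.03 x 10^8 / mL) for 4 h at room temperature, then cultured overnight at 37 C. Thallium flux was read with FluxOr dye. Rate constants were normalized to DMSO controls.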
SW480 rereplic: inducers of DNA re-replication in SW480 colon cancer cells; SW480 DNA re-replication, Hoechst DNA content imaging, 48 h; 340,000 compounds, 1.8% hits; Potency, µM (top dose mostly 46.1 µM), inactives show top-dose re-replication activation, hits mostly activators; also: potency is read from the fitted curve at half-maximal effect; % of control where 0% means no effect; nearly all actives have a fitted effect of over 55% in size
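Compounds, transferred as 23 nL by pin tool, were incubated with cells for 48 hr; DNA content per nucleus was then quantified by Hoechst staining and fluorescence plate imaging.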
MCF10A rerep: DNA re-replication induction in MCF 10a cells. AID 624296. MCF 10A DNA re-replication, Hoechst nuclear intensity, 48 h. 350,000 compounds, 2.9% hits. Potency, µM (top dose mostly 46.1 µM), for the others: at the top dose activity, positive = re-replication, hits mostly activators; also: potency is read from the fitted curve at half-maximal effect; % of control where 0% means no effect; nearly all actives have a fitted effect of over 50% in size
KCNH2 3.1 inh: blocks the human KCNH2 3.1 channel isoform | U2OS KCNH2 3.1, thallium flux FluxOr; active compounds read low | activity change, % (tested at about 1.8 µM) | 340,000 compounds, 0.95% hits;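 active = maximum activity change below -70%; inconclusive = maximum activity change from -70% to -50%; inactive = maximum activity change above -50%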;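 also: thallium influx rate constant from kinetic fluorescence after stimulation buffer; % is scaled to controls: 0 for no effect and ±100 for the full control effect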
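Steps: virus added to U2OS suspension (4 h, RT, dark); medium with 10% FBS added, cells plated, 37 C overnight; FluxOr/Red40 loading buffer 45 min RT; stimulation buffer, 2 min kinetic read; rate constant normalized.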
KB-V1 MDR tox: KB-V1 MDR subline cytotoxicity | KB-V1 MDR cells viability, CellTiter-Glo, 72 h | Potency, µM (top dose mostly 46.1 µM), most hits filed as cytotoxic | 400,000 compounds, 3.4% hits | AID 1347076; also: potency is read from the fitted curve at half-maximal effect; % is scaled to controls: 0 for no effect and ±100 for the full control effect; nearly all actives have a fitted effect of over 60% in size
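KB-V1, DMEM (no phenol red) + 10% FBS; cpd pin-transferred, titration series; 72 h, 37 degrees C; CellTiter-Glo, luminescence. Data normalized, curve-fit.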
KB-3-1 cytotox: KB-3-1 parental cell cytotoxicity | KB-3-1 viability, CellTiter-Glo ATP luminescence, 72 h | Potency, µM (doses to about 46.1 µM), usual class: cytotoxic | 400,000 compounds, 1.4% hits | AID 1347075; also: potency is read from the fitted curve at half-maximal effect; % is scaled to controls: 0 for no effect and ±100 for the full control effect; nearly all actives have a fitted effect of over 60% in size
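Viability of parental KB-3-1 cells, measured by CellTiter-Glo luminescence, followed a 72 h incubation at 37 °C with pinned compounds in phenol-red-free DMEM containing 10% FBS.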
Active calls of the source: *; ! = not confirmed by another sample; [ ] = remark or other dose. A selection: hits, their analogues and other compounds. The true share with any hit is near 7.6%. Unless noted, calls follow the shape of the dose curve; as a rule, active = well fitted curve in the direction sought with a large enough effect; inconclusive = small, poorly fitted or top-dose-only effect, or another doubt; inactive = no such curve, though single readings can be large; an effect the other way counts as inactive or inconclusive.

Results for O=C(COC(=O)c1ccc(NS(=O)(=O)c2cccs2)cc1)NCc1ccco1 ?
KCNH2 WT inh: 2.2; SW480 rereplic: inconclusive; MCF10A rerep: 9.2µM*; KCNH2 3.1 inh: 20.1; KB-V1 MDR tox: inconclusive; KB-3-1 cytotox: 18.4µM*

What do the screens show for `COc1cc(OC)c2c(-c3cccc(-c4ccc(F)c(Cl)c4)c3)cc(=O)oc2c1`?
KCNH2 WT inh: -10.5; SW480 rereplic: inconclusive; MCF10A rerep: 4.61µM*; KCNH2 3.1 inh: -10.0; KB-V1 MDR tox: inconclusive; KB-3-1 cytotox: inconclusive

Results for Cc1cccc(-n2ccnc2SCC(=O)Nc2nccs2)c1 ?
KCNH2 WT inh: 2.5; SW480 rereplic: -5.6%; MCF10A rerep: 8.9%; KCNH2 3.1 inh: -6.2; KB-V1 MDR tox: inactive; KB-3-1 cytotox: inactive

How did COc1ccc(CNC(=O)c2cc3cc4ccc(C)cc4nc3o2)cc1 do in these assays?
KB-V1 MDR tox: inactive; KB-3-1 cytotox: inactive

What do the screens show for `COc1cc(C(=O)OCC(=O)Nc2ccc(SC(F)F)cc2)cc(OC)c1OC`?
KCNH2 WT inh: 5.6; SW480 rereplic: -18.9%; MCF10A rerep: -0.1%; KCNH2 3.1 inh: -12.1; KB-V1 MDR tox: 14.6µM*; KB-3-1 cytotox: inactive

Results for COc1ccccc1CNS(=O)(=O)c1ccc(-c2cnc(C3CC3)o2)cc1 ?
KCNH2 WT inh: -14.4; SW480 rereplic: inconclusive; MCF10A rerep: inconclusive; KCNH2 3.1 inh: -12.4; KB-V1 MDR tox: 5.8µM*!; KB-3-1 cytotox: inconclusive

How did N#Cc1sc(=O)[nH]c1Cl do in these assays?
KCNH2 WT inh: 1.1; SW480 rereplic: inconclusive; MCF10A rerep: -70.7%; KCNH2 3.1 inh: -5.4; KB-V1 MDR tox: inactive; KB-3-1 cytotox: inactive

Results for Cc1nc(SCc2ccc(Br)cc2)[nH]c(=O)c1C ?
KCNH2 WT inh: 5.4; SW480 rereplic: -5.0%; MCF10A rerep: 7.31µM*; KCNH2 3.1 inh: 16.1; KB-V1 MDR tox: inactive; KB-3-1 cytotox: inactive

How did CCCCCNC(=O)C1CCC(Cn2c(=S)[nH]c3ccccc3c2=O)CC1 (stereo not drawn) do in these assays?
KCNH2 WT inh: -1.0; SW480 rereplic: -18.9%; MCF10A rerep: 8.9%; KCNH2 3.1 inh: -7.3; KB-V1 MDR tox: inactive; KB-3-1 cytotox: inactive

How did COC(=O)CC1(C(=O)OC)Oc2ccc(Br)cc2C(=O)N1c1ccc(Br)cc1Cl (stereo not drawn) do in these assays?
KCNH2 WT inh: 6.1; SW480 rereplic: inconclusive; MCF10A rerep: inconclusive; KCNH2 3.1 inh: 1.4; KB-V1 MDR tox: 18.4µM*; KB-3-1 cytotox: inconclusive

How did COc1cc(/C=C(\C#N)c2ccccn2)cc(OC)c1O do in these assays?
KCNH2 WT inh: -6.5; SW480 rereplic: inconclusive; MCF10A rerep: inconclusive; KCNH2 3.1 inh: 20.8; KB-V1 MDR tox: inconclusive; KB-3-1 cytotox: 7.31µM*

How did CCOP(=O)(OCC)c1nc(/C=C/c2ccccc2)oc1NCc1ccccc1 do in these assays?
KCNH2 WT inh: 4.2; SW480 rereplic: 20.6µM*; MCF10A rerep: inconclusive; KCNH2 3.1 inh: 0.1; KB-V1 MDR tox: inconclusive; KB-3-1 cytotox: inconclusive

Results for O=C(Nc1ccc(N2CCCCC2)c(Cl)c1)c1ccc2c(c1)OCCO2 ?
KCNH2 WT inh: -5.1; SW480 rereplic: -2.2%[9.22 µM]; MCF10A rerep: inconclusive; KCNH2 3.1 inh: -10.2; KB-V1 MDR tox: inconclusive; KB-3-1 cytotox: 16.4µM*

Results for CNc1c(Cl)cc(/C=C2\C=Cc3ccccc32)cc1Cl ?
KB-V1 MDR tox: inactive; KB-3-1 cytotox: inactive

Results for COc1ccccc1C(=O)COC(=O)c1nc2nc(C)cc(C)n2n1 ?
KCNH2 WT inh: inconclusive; SW480 rereplic: -2.0%; MCF10A rerep: 0.6%; KCNH2 3.1 inh: 10.2; KB-V1 MDR tox: inactive; KB-3-1 cytotox: inactive

How did CC(=O)NC1C(=O)N(Cc2ccccc2)c2ccc(Br)cc21 (stereo not drawn) do in these assays?
KCNH2 WT inh: 8.8; SW480 rereplic: -1.9%; MCF10A rerep: 22.6%; KCNH2 3.1 inh: -14.8; KB-V1 MDR tox: inconclusive; KB-3-1 cytotox: inactive

Results for Cc1cc(N2CCOCC2)ccc1/C=C\[N+](=O)[O-] ?
KCNH2 WT inh: 3.0; SW480 rereplic: 5.8µM*; MCF10A rerep: 18.4µM*; KCNH2 3.1 inh: 1.7; KB-V1 MDR tox: inconclusive; KB-3-1 cytotox: inactive

What do the screens show for `C/C=C1\NC(=O)[C@H](C)NC(=O)[C@@H](NC(=O)[C@H](Cc2ccc(O)cc2)NC(=O)[C@@H](NC(=O)/C(C)=C/C)C(C)C)[C@@H](C)OC(=O)[C@H](CCCc2ccc(O)cc2)NC(=O)[C@@H](CCC(=O)OC)NC1=O`?
KB-V1 MDR tox: inactive; KB-3-1 cytotox: inactive

What do the screens show for `CC(C)(C)c1ccc(-c2conc2N)cc1`?
KCNH2 WT inh: -16.2; SW480 rereplic: inconclusive; MCF10A rerep: 17.8µM*; KCNH2 3.1 inh: -3.0; KB-V1 MDR tox: inactive; KB-3-1 cytotox: inactive

What do the screens show for `CCOC(=O)c1cc(-c2ccc(C)cc2)n(CCC(=O)NCc2ccccc2)c1C`?
KB-V1 MDR tox: inactive; KB-3-1 cytotox: inactive

Results for NNC(=O)c1ccc(CSc2cccc3cccnc23)cc1 ?
KCNH2 WT inh: 2.6; SW480 rereplic: -0.8%; MCF10A rerep: 14.9%; KCNH2 3.1 inh: -2.4; KB-V1 MDR tox: inactive; KB-3-1 cytotox: inactive

What do the screens show for `O=C(NC1CCCCCC1)c1cc(S(=O)(=O)N2CCCCC2)ccc1N1CCOCC1`?
KCNH2 WT inh: -0.8; SW480 rereplic: -14.8%; MCF10A rerep: 0.2%; KCNH2 3.1 inh: -19.1; KB-V1 MDR tox: inactive; KB-3-1 cytotox: inactive

Results for CCN(CC)C(=O)c1cccc(NC(=O)CC23CC4CC(CC(C4)C2)C3)c1 ?
KCNH2 WT inh: 12.4; SW480 rereplic: 3.9%; MCF10A rerep: inconclusive; KCNH2 3.1 inh: 20.5; KB-V1 MDR tox: inconclusive; KB-3-1 cytotox: inactive

What do the screens show for `Cc1ccc(C)c(CSc2nnc(-c3ccccn3)n2N)c1`?
KCNH2 WT inh: 9.7; SW480 rereplic: inconclusive; MCF10A rerep: inconclusive; KCNH2 3.1 inh: -1.2; KB-V1 MDR tox: inactive; KB-3-1 cytotox: inactive

Results for O=c1c2ccccc2c(=O)n(-c2ccccc2)n1CCCCBr ?
KCNH2 WT inh: -3.2; SW480 rereplic: -2.5%; MCF10A rerep: 7.31µM*; KCNH2 3.1 inh: 5.1; KB-V1 MDR tox: inactive; KB-3-1 cytotox: inactive

Bioassay records as filed in PubChem BioAssay.
